Laboratory results published in PubChem BioAssay AID2625 (National Center for Advancing Translational Sciences (NCATS), 2010).
Records with an inconclusive call do not appear. Active and inactive are the calls of the source. The call rests on the fitted dose curve; in most records, active means well fitted curve in the direction sought with a large enough effect; inconclusive means small, poorly fitted or top-dose-only effect, or effect the other way, or another doubt; inactive means no such curve, though single readings can be large or run the other way.

biological target: Pyruvate kinase PKLR (Homo sapiens) (UniProt P30613); assay: Secondary LDH Assay for Activators of Human Liver Pyruvate Kinase: for Probe SAR; conditions: purified hPK-L, LDH-coupled NADH fluorescence kinetic; series mostly up to 58.2 µM; activity change, positive = activation: at the top concentration;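 further: 0% = uninhibited enzyme rate and 100% = full activation by fructose bisphosphate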
Excerpt: NIH Chemical Genomics Center [NCGC]
Matthew G. Vander Heiden, M.D., Ph.D. [Harvard Medical School, 77 Avenue Louis Pasteur, Boston, MA 02115]
Human pyruvate kinase liver (hPK-L)enzyme was supplied as a highly purified (>95% pure) preparation from Harvard Medical School and a secondary assay was used to evaluate compounds. This assay couples the formation of pyruvate from hPK-R using lactate dehydrogenase (LDH) and NADH. The depletion of NADH is followed in a fluorescent-based kinetic assay that follows the formation of pyruvate to lactate, as catalyzed LDH. Pyruvate kinase substrates, PEP and ADP, were present in the assay at 0.1 mM and 4 mM respectively. In this kinetic assay initial rates were determined by following the fluorescence of NADH depletion.
NCGC Assay Protocol Summary:
Three uL of substrate mix (final concentration, 50 mM Tris-Cl pH 8.0, 200 mM KCl, 15 mM MgCl2, 0.1 mM PEP, 4.0 mM ADP, and 0.2 mM NADH) was dispensed into black-solid 1536 well plates. 23 nL of compounds were delivered by a pin tool and 1 uL of enzyme mix (final concentrations, 10 nM hPK-L and 1 uM of LDH) was added. Plates were immediately placed in ViewLux (Perkin Elmer) and NADH fluorescence was determined at 30 second exposure intervals for between 3 and 6 minutes. Data were normalized to the uninhibited and EC100 activation using known activators such as fructose-bis-phosphate.

Pyruvate kinase PKLR (Homo sapiens), sequence (P30613 whole entry, looked up): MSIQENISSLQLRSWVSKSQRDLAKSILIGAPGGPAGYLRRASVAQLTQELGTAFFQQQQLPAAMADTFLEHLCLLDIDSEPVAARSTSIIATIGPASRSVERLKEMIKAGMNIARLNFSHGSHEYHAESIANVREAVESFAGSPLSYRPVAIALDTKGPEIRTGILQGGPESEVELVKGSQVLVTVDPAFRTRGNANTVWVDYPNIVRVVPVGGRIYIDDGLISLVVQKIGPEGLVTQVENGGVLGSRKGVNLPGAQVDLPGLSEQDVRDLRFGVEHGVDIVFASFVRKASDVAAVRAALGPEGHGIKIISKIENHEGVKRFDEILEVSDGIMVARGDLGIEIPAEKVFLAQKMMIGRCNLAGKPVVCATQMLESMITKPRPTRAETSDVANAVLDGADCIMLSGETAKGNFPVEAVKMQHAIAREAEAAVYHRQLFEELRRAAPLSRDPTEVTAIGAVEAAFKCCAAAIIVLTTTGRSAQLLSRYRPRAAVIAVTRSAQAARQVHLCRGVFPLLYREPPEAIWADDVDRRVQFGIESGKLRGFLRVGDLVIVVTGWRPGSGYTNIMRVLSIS

Q: With COc1ccc(S(=O)(=O)Nc2ccc(C)c(C)c2)cc1 as the compound, how does the “activity change, positive = activation” value read?
A: Its value is 13.1% (inactive).

Q: With O=C1c2ccccc2C(=O)N1c1cccc(Cl)c1 as the compound, how does the “activity change, positive = activation” value read?
A: Its value is -11.2% (inactive).

Q: CNc1cc2c(cc1S(=O)(=O)Nc1ccc(C)c(C)c1)CCC(=O)N2 was tested. Which “activity change, positive = activation” value did it give?
A: Its value is -7.54% (inactive).

Q: For N#Cc1cccc(NS(=O)(=O)c2ccc3c(c2)CCC(=O)N3)c1, which “activity change, positive = activation” value is on record?
A: Its value is -15.7% (inactive).

Q: With O=C1c2ccccc2C(=O)N1c1ccc2ccccc2n1 as the compound, how does the “activity change, positive = activation” value read?
A: The value was -17.1% (inactive).

Q: With Cc1c(Cl)cccc1NS(=O)(=O)c1cc2c(cc1Cl)CCC(=O)N2 as the compound, how does the “activity change, positive = activation” value read?
A: The value was 18.1% (inactive).

Q: With Cc1ccc(NS(=O)(=O)c2cc3c(cc2-c2ccsc2)NC(=O)CO3)cc1C as the compound, how does the “activity change, positive = activation” value read?
A: The value was 9.06% (inactive).

Q: With CNc1cccc(S(=O)(=O)N2CCCN(S(=O)(=O)c3ccc4c(c3)OCCO4)CC2)c1 as the compound, how does the “activity change, positive = activation” value read?
A: The value was 21.3% (inactive).

Q: With O=C1CCc2cc([S+](=O)([O-])NC3CCOCC3)ccc2N1 as the compound, how does the “activity change, positive = activation” value read?
A: Its value is -17.9% (inactive).

Q: Which “activity change, positive = activation” value does the source give for COc1ccc(NS(=O)(=O)c2ccc3c(c2)CCC(=O)N3)cc1 here?
A: Its value is 0.76% (inactive).

Q: Which “activity change, positive = activation” value does the source give for Cn1c2cc(S(C)=O)sc2c2cnn(Cc3cccc(O)c3)c(=O)c21 (stereo not given) here?
A: The value was 13.1% (inactive).

Q: Which “activity change, positive = activation” value does the source give for Cc1ccc(NS(=O)(=O)c2ccc3c(c2)N(C)C(=O)CO3)cc1C here?
A: Its value is -4.36% (inactive).

Q: O=C1c2ccccc2C(=O)N1c1cc(=O)c2ccccc2[nH]1 was tested. Which “activity change, positive = activation” value did it give?
A: The value was 10.3% (inactive).

Q: Cc1ccc(N(C)S(=O)(=O)c2ccc3c(c2)CCC(=O)N3)cc1C was tested. Which “activity change, positive = activation” value did it give?
A: Its value is 7.04% (inactive).

Q: For O=C1CCc2cc(Cl)c(S(=O)(=O)Nc3ccc(Cl)c(Cl)c3)cc2N1, which “activity change, positive = activation” value is on record?
A: The value was 19.4% (inactive).

Q: With Cc1ccn2c(NC3CCCCC3)c(-c3ccc(C)o3)nc2c1 as the compound, how does the “activity change, positive = activation” value read?
A: The value was -7.6% (inactive).

Q: How did the “activity change, positive = activation” value turn out when CN(C)c1cccc(S(=O)(=O)N2CCCN(S(=O)(=O)c3ccc4c(c3)OCCO4)CC2)c1 was run?
A: The value was 16.8% (inactive).

Q: How did the “activity change, positive = activation” value turn out when CC(=O)Nc1cccc(S(=O)(=O)Nc2ccc(C)c(C)c2)c1 was run?
A: The value was -6.88% (inactive).

Q: How did the “activity change, positive = activation” value turn out when O=C1CCc2cc(S(=O)(=O)Nc3ccc(F)c(Cl)c3)ccc2N1 was run?
A: The value was -3.62% (inactive).

Q: Cc1ccc(NS(=O)(=O)c2ccc(-c3ccccc3)cc2)cc1C was tested. Which “activity change, positive = activation” value did it give?
A: Its value is -15.4% (inactive).

Q: For Cc1ccc(NS(=O)(=O)c2cc3c(cc2Br)NC(=O)CO3)cc1C, which “activity change, positive = activation” value is on record?
A: Its value is -0.908% (inactive).

Q: For O=C1CCc2cc([S+](=O)([O-])Nc3ccc(N[S+](=O)([O-])c4ccc5c(c4)CCC(=O)N5)cc3)ccc2N1, which “activity change, positive = activation” value is on record?
A: The value was -16.4% (inactive).

Q: For O=C1CCc2cc(S(=O)(=O)Nc3ccc4c(c3)OCCO4)ccc2N1, which “activity change, positive = activation” value is on record?
A: Its value is 2.49% (inactive).

Q: Cc1cc(N2C(=O)c3ccccc3C2=O)n[nH]1 was tested. Which “activity change, positive = activation” value did it give?
A: The value was -12.1% (inactive).

Q: For Cc1ccc(NS(=O)(=O)c2ccc3c(c2)CCC(C)(C)O3)cc1C, which “activity change, positive = activation” value is on record?
A: The value was 5.51% (inactive).

Q: COc1cccc(N2C(=O)c3ccccc3C2=O)c1 was tested. Which “activity change, positive = activation” value did it give?
A: The value was -13.5% (inactive).

Q: Which “activity change, positive = activation” value does the source give for Cc1ccc(NS(=O)(=O)c2ccc(F)cc2)cc1C here?
A: The value was -14.1% (inactive).

Q: For CCNc1cccc(S(=O)(=O)N2CCN(S(=O)(=O)c3ccc4c(c3)OCCO4)CC2)c1, which “activity change, positive = activation” value is on record?
A: The value was -8.22% (inactive).

Q: O=C1CCc2cc(S(=O)(=O)Nc3ccccc3Cl)ccc2N1 was tested. Which “activity change, positive = activation” value did it give?
A: Its value is -18.1% (inactive).

Q: How did the “activity change, positive = activation” value turn out when Cc1ccc2nc(-c3ccc(C)o3)c(Nc3ccc4c(c3)OCO4)n2c1 was run?
A: Its value is 4.65% (inactive).

Q: Which “activity change, positive = activation” value does the source give for Cc1ccc(NS(=O)(=O)c2cc3c(cc2C)NC(=O)CO3)cc1C here?
A: Its value is 10.9% (inactive).

Q: With COc1ccc(OC2=NS(=O)(=O)c3ccccc32)cc1 as the compound, how does the “activity change, positive = activation” value read?
A: Its value is -0.215% (inactive).

Q: How did the “activity change, positive = activation” value turn out when Cc1ccc(NS(=O)(=O)c2ccc3ccccc3c2)cc1C was run?
A: The value was 20.6% (inactive).

Q: CN(C)c1cccc(S(=O)(=O)N2CCN(S(=O)(=O)c3ccc4c(c3)OCCO4)CC2)c1 was tested. Which “activity change, positive = activation” value did it give?
A: Its value is -8.27% (inactive).

Q: Which “activity change, positive = activation” value does the source give for O=C1c2ccccc2C(=O)N1c1noc2ccccc12 here?
A: Its value is -17.1% (inactive).

Q: Which “activity change, positive = activation” value does the source give for Cc1ccc(NS(=O)(=O)c2cc3c(cc2Cl)NC(=O)CO3)cc1C here?
A: The value was 3.53% (inactive).

Q: Cc1ccc(NS(=O)(=O)c2cc3c(cc2F)NC(=O)CC3)cc1C was tested. Which “activity change, positive = activation” value did it give?
A: Its value is 10.1% (inactive).

Q: With Cc1ccc(NS(=O)(=O)c2cc3c(cc2-c2ccccc2)NC(=O)CO3)cc1C as the compound, how does the “activity change, positive = activation” value read?
A: Its value is -14.4% (inactive).

Q: With COc1cccc(Cn2ncc3c4sc(S(C)=O)cc4n(C)c3c2=O)c1 (stereo not given) as the compound, how does the “activity change, positive = activation” value read?
A: Its value is -7.39% (inactive).

Q: Which “activity change, positive = activation” value does the source give for Cc1ccc(NS(=O)(=O)c2ccc3c(c2)CC(=O)N3C)cc1C here?
A: The value was 1.64% (inactive).
